{"source": "PubChem BioAssay AID1851", "about": "(National Center for Advancing Translational Sciences (NCATS), 2009)", "note": "Among all 16,000 compounds or so, about 2,600 (16%) were called active. Roughly 20% stayed inconclusive and do not appear here. Only a sample is shown. Unmarked numbers belong to inactive results. The call rests on the fitted dose curve; in most records, active means well fitted curve in the direction sought with a large enough effect; inconclusive means small, poorly fitted or top-dose-only effect, or effect the other way; inactive means no such curve, though single readings can be large or run the other way. On the % scale 0 is the no-effect control and ±100 the full control effect."}
{"target": "Cytochrome P450 2D6 (Homo sapiens) (UniProt P10635)", "sequence (P10635 whole entry, looked up)": "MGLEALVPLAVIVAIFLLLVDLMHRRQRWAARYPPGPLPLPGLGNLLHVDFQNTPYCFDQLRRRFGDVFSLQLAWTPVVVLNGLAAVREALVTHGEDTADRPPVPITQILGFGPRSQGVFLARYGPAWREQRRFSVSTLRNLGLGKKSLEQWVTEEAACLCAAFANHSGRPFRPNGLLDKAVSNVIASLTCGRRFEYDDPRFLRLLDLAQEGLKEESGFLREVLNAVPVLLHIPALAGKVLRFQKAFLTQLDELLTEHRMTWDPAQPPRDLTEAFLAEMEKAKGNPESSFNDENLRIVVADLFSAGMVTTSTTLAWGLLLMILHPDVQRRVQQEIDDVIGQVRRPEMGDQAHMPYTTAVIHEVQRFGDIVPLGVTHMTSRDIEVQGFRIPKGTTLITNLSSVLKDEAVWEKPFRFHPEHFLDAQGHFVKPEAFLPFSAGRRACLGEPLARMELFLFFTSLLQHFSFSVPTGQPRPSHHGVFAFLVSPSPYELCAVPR", "experiment": "Cytochrome panel assay with activity outcomes", "conditions": "recombinant CYP, pro-luciferin dealkylation, luminescence, p450-cyp2d6; series mostly up to 57.1 µM; activity, negative = inhibition: at the top concentration"}
{"smiles": "O=C1CSC2(CCN(CCCN3c4ccccc4Sc4ccc(Cl)cc43)CC2)N1", "AC50": "0.631 µM (active)"}
{"smiles": "CCCCNCCOCCOc1ccc(C)cc1[N+](=O)[O-]", "AC50": "2 µM (active)"}
{"smiles": "COc1ccc(CN2CN(c3ccc(Cl)cc3)C(=O)N(n3cnnc3)C2)cc1", "activity, negative = inhibition": "-23.4%"}
{"smiles": "N#Cc1cccc(-c2cc(-n3ccnc3)ncn2)c1", "activity, negative = inhibition": "-20.9%"}
{"smiles": "Cn1c(C(=O)O)c(CC(=O)NCC2COc3ccccc3O2)c2ccccc21", "note": "(stereo unspecified)", "activity, negative = inhibition": "-7.48%"}
{"smiles": "CC(=O)Nc1ccc(-c2cc(C(=O)O)c3cc4ccccc4cc3n2)cc1", "activity, negative = inhibition": "-6.98% [at 11.4 µM]"}
{"smiles": "COCCNc1ncnc2ccc(-c3ccccc3CN(C)C)cc12", "AC50": "15.8 µM (active)"}
{"smiles": "CCCCCOc1ccc(NC(=O)C(=O)NCCC2=CCCCC2)cc1", "activity, negative = inhibition": "-1.79%"}
{"smiles": "CCc1ccc(OCC(=O)NNC(=O)CSc2ncnc3sc(C)c(C)c23)cc1", "activity, negative = inhibition": "1.22%"}
{"smiles": "CN(C)c1oc(-c2ccccc2)nc1C#N", "activity, negative = inhibition": "-12.9%"}
{"smiles": "COc1ccc2oc(=O)c(NC(=O)C3CCCCC3)cc2c1", "activity, negative = inhibition": "21.2%"}
{"smiles": "O=c1c(-c2ccc(Cl)cc2)[n+]([O-])c2ccccc2n1OCc1ccccn1", "activity, negative = inhibition": "14.8%"}
{"smiles": "Fc1ccc(-c2ccnc3nc(N4CCOCC4)nn23)cc1", "activity, negative = inhibition": "-4.82%"}
{"smiles": "c1ccc(/C(=N/Nc2nc3ccccc3s2)c2ccccn2)cc1", "activity, negative = inhibition": "-1.95% [at 11.4 µM]"}
{"smiles": "CN(C)c1ccc(-c2nc(-n3ccnc3)c3ccccc3n2)cc1", "AC50": "7.94 µM (active)"}
{"smiles": "Cc1ccc(NC(=O)CCSc2nnc3ccccn23)cc1", "activity, negative = inhibition": "17.4%"}
{"smiles": "CCc1ccc(N2CC(C)Cn3c2nc2c3c(=O)n(CCN3CCOCC3)c(=O)n2C)cc1", "note": "(stereo unspecified)", "activity, negative = inhibition": "-5.49%"}
{"smiles": "N#Cc1cccc(-c2nc3cnc(N4CCOCC4)nc3n(C[C@H]3CCCO3)c2=O)c1", "activity, negative = inhibition": "12.8%"}
{"smiles": "COCCn1c(=O)cnc2cnc(Oc3ccc(OC)cc3)nc21", "activity, negative = inhibition": "-4.11%"}
{"smiles": "Cc1ccc(C)c(NC(=O)Cn2nnc(C(=O)Nc3c(C)cccc3C)c2N)c1", "activity, negative = inhibition": "-25.4%"}
{"smiles": "CN(Cc1ccco1)c1ncncc1-c1ccc2c(c1)OCO2", "AC50": "1.26 µM (active)"}
{"smiles": "C[C@H](Nc1ncnc2sc3c(c12)CCC3)C(=O)O", "activity, negative = inhibition": "0.707%"}
{"smiles": "CC(=O)NCc1c(Cl)cccc1-n1cccc1", "activity, negative = inhibition": "-25.8%"}
{"smiles": "NC(=O)c1ccc(N2CCCCC2)c(N2C(=O)C3CC=CCC3C2=O)c1", "note": "(stereo unspecified)", "activity, negative = inhibition": "-4.43%"}
{"smiles": "CCOC(=O)c1c(-c2ccccc2)nc2ccccn12", "activity, negative = inhibition": "-9.25%"}
{"smiles": "COc1ccc(COc2ccsc2C(=O)Nc2ccc(Cl)c(Cl)c2)cc1", "activity, negative = inhibition": "-13.6%"}
{"smiles": "CCCOC(=O)c1ccc(NC(=O)c2cn(CC)c3nc(C)ccc3c2=O)cc1", "activity, negative = inhibition": "-27.3%"}
{"smiles": "Cc1ccc(COc2coc(CO)cc2=O)cc1", "activity, negative = inhibition": "13.9%"}
{"smiles": "COC(=O)C1=CO[C@@H](C)[C@H]2CN3CCc4c([nH]c5ccccc45)[C@@H]3C[C@H]12", "AC50": "0.002 µM (active)"}
{"smiles": "CCn1c(C)cc(/C=C2\\SC(=O)N(CC(=O)Nc3ccc(C)c(C)c3)C2=O)c1C", "activity, negative = inhibition": "1.47%"}
{"smiles": "O=C(O)CCC(=O)N1CCc2cc(S(=O)(=O)N3CCCCC3)ccc21", "activity, negative = inhibition": "4.95%"}
{"smiles": "Cc1cc(C)n(C(=O)CCCCCCCCC(=O)n2nc(C)cc2C)n1", "activity, negative = inhibition": "-12.3%"}
{"smiles": "O=C(c1cnccn1)N1CCC2(CC1)CN(c1ccncc1)C2", "activity, negative = inhibition": "-4.27%"}
{"smiles": "COc1ccc2cc(CCC(C)=O)ccc2c1", "activity, negative = inhibition": "-4.42% [at 25.6 µM]"}
{"smiles": "CCOC(=O)Cc1csc(NC(=O)c2ccc(S(=O)(=O)N3CCCCC3)cc2)n1", "activity, negative = inhibition": "1.88%"}
{"smiles": "COc1ccc2nc(N3CCCC(C(=O)NCCCN4CCN(C)CC4)C3)sc2c1", "note": "(stereo unspecified)", "AC50": "11.2 µM (active)"}
{"smiles": "CC1(C)CCC=[N+]1[O-]", "activity, negative = inhibition": "2.61%"}
{"smiles": "COC(=O)N1CCC2(CCCN(Cc3ccc(C#N)cc3)C2)CC1", "AC50": "0.316 µM (active)"}
{"smiles": "CN1CCN(CCCNC(=O)C2CCN(c3nnc(-n4cccc4)s3)CC2)CC1", "activity, negative = inhibition": "-2.02%"}
{"smiles": "Cn1c(CN2CCCC2)nc2cc(NC(=O)C3CCCCC3)ccc21", "activity, negative = inhibition": "-1.37%"}
{"smiles": "COc1ccc(Cn2nnnc2C(c2ccccc2Cl)N2CCC(C(N)=O)CC2)cc1", "note": "(stereo unspecified)", "activity, negative = inhibition": "-14.7%"}
{"smiles": "COc1ccccc1NC(=S)NC(=O)c1ccc(-c2ccc(Cl)cc2)o1", "activity, negative = inhibition": "10.4%"}
{"smiles": "O=C(O)c1ccc(OCc2ccccc2)c(Cl)c1", "activity, negative = inhibition": "4.91% [at 11.4 µM]"}
{"smiles": "O=S(=O)(O)c1ccc2cc(N=Nc3cc(S(=O)(=O)O)c4cccnc4c3O)ccc2c1", "activity, negative = inhibition": "-2.47% [at 11.4 µM]"}
{"smiles": "CCc1ccc(NC(=O)CS(=O)CC(=O)NCCCc2ccccc2)cc1", "note": "(stereo unspecified)", "activity, negative = inhibition": "-22.8%"}
{"smiles": "O=C(Nc1ccc2c(c1)OCCO2)c1cc2sccc2n1Cc1ccccc1", "AC50": "7.94 µM (active)"}
